Assay [1] has as its system PRMT1 (protein arginine N-methyltransferase 1). Description: PRMT1 binders on small-molecule microarrays, primary screen, biochemical, small-molecule microarray, 635 nm fluorescence (AID 1088).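 Note: binding of Prmt1 protein to compounds spotted on small-molecule microarray slides.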 As to conditions: small-molecule microarray binding, higher = more signal.
Assay [2] in a line: yeast growth modulation, basal conditions, primary screen, YJM789 clinical isolate, OD600, 24 h (AID 1089).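 Note: growth of clinical yeast isolate S. cerevisiae YJM 789 seeded 1000 cells per well; test concentration not given here.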 As to conditions: S. cerevisiae YJM789 growth, higher = more signal, called active from +8 up or from −8 down.
The nature of assay [3]: fission yeast growth modulation, primary screen, strain 972, OD600, 24 h, no modulator (AID 1090).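 Note: basal condition with compound alone and no growth modifier present; test concentration not given here.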 The note with it: S. pombe 972 growth, higher = more signal, called active from +8 up or from −8 down.
Assay [4] is described as follows: S. cerevisiae growth modulation with rapamycin, primary screen, strain BY4716, OD600, 96 h (AID 1091). Note: test concentration not given here. The note with it: higher = more signal, called active from +8 up or from −8 down.
For assay [5], the target named is Torsin-1A-interacting protein 2 (Homo sapiens) (UniProt Q8NFQ8). In words: LULL1 binders on small-molecule microarray, primary screen, cell lysate, human LULL1 lysate, 635/667 nm fluorescence (AID 1092).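 Note: probe is lysate of COS7 cells overexpressing human LULL1; score merges per-feature 667 nm fluorescence with signal-to-noise.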 As to conditions: hLULL1 lysate binding, 635 nm fluorescence, higher = more signal.
Sequence of Torsin-1A-interacting protein 2 (Homo sapiens) (Q8NFQ8 whole entry, looked up): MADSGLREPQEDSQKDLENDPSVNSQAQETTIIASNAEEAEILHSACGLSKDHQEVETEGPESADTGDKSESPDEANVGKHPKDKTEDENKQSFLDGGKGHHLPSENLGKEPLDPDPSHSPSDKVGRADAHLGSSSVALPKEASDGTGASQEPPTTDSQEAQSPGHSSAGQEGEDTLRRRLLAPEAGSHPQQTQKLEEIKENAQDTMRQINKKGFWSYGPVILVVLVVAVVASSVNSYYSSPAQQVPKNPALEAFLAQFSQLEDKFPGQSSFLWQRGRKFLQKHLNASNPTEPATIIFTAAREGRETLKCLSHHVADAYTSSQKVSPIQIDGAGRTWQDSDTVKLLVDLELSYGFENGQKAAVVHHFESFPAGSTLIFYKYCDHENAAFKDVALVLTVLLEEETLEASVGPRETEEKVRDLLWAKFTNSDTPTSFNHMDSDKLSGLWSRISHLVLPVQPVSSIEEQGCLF
The nature of assay [6]: E. coli growth modulation, two-sided OD650, primary screen, E. coli filamentation project, strain DRC41, 24 h (AID 1093).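 Note: MC1000 strain lacking acrAB efflux and sulA so SOS filamentation is blocked; test concentration not given here.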 The note with it: OD650, 24 h, higher = more signal, called active from +8 up or from −8 down.
Assay [7] is described as follows: small-molecule microarray binders of probe aLefty2, primary screen, biochemical, biotinylated probe, 635/667 nm fluorescence (AID 1094).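 Note: score merges spot fluorescence near 667 nm with spot signal-to-noise ratio.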 The note with it: higher = more signal.
In assay [8] the test system is Noggin (protein binding on small-molecule microarray). In words: Noggin binders on small-molecule microarray, primary screen, biochemical, 635/667 nm fluorescence (AID 1095).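 Note: score merges 667 nm feature fluorescence with signal to noise over triplicate slides.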 The note with it: 635 nm fluorescence, higher = more signal.
For assay [9], the target named is Neurogenic locus notch homolog protein 3 (Homo sapiens) (UniProt Q9UM47). Description: NOTCH3 binders on small-molecule microarray, primary screen, biochemical, 635/667 nm fluorescence (AID 1096). The note with it: NOTCH3 binding, 635 nm fluorescence, higher = more signal.
Sequence of Neurogenic locus notch homolog protein 3 (Homo sapiens) (Q9UM47 whole entry, looked up): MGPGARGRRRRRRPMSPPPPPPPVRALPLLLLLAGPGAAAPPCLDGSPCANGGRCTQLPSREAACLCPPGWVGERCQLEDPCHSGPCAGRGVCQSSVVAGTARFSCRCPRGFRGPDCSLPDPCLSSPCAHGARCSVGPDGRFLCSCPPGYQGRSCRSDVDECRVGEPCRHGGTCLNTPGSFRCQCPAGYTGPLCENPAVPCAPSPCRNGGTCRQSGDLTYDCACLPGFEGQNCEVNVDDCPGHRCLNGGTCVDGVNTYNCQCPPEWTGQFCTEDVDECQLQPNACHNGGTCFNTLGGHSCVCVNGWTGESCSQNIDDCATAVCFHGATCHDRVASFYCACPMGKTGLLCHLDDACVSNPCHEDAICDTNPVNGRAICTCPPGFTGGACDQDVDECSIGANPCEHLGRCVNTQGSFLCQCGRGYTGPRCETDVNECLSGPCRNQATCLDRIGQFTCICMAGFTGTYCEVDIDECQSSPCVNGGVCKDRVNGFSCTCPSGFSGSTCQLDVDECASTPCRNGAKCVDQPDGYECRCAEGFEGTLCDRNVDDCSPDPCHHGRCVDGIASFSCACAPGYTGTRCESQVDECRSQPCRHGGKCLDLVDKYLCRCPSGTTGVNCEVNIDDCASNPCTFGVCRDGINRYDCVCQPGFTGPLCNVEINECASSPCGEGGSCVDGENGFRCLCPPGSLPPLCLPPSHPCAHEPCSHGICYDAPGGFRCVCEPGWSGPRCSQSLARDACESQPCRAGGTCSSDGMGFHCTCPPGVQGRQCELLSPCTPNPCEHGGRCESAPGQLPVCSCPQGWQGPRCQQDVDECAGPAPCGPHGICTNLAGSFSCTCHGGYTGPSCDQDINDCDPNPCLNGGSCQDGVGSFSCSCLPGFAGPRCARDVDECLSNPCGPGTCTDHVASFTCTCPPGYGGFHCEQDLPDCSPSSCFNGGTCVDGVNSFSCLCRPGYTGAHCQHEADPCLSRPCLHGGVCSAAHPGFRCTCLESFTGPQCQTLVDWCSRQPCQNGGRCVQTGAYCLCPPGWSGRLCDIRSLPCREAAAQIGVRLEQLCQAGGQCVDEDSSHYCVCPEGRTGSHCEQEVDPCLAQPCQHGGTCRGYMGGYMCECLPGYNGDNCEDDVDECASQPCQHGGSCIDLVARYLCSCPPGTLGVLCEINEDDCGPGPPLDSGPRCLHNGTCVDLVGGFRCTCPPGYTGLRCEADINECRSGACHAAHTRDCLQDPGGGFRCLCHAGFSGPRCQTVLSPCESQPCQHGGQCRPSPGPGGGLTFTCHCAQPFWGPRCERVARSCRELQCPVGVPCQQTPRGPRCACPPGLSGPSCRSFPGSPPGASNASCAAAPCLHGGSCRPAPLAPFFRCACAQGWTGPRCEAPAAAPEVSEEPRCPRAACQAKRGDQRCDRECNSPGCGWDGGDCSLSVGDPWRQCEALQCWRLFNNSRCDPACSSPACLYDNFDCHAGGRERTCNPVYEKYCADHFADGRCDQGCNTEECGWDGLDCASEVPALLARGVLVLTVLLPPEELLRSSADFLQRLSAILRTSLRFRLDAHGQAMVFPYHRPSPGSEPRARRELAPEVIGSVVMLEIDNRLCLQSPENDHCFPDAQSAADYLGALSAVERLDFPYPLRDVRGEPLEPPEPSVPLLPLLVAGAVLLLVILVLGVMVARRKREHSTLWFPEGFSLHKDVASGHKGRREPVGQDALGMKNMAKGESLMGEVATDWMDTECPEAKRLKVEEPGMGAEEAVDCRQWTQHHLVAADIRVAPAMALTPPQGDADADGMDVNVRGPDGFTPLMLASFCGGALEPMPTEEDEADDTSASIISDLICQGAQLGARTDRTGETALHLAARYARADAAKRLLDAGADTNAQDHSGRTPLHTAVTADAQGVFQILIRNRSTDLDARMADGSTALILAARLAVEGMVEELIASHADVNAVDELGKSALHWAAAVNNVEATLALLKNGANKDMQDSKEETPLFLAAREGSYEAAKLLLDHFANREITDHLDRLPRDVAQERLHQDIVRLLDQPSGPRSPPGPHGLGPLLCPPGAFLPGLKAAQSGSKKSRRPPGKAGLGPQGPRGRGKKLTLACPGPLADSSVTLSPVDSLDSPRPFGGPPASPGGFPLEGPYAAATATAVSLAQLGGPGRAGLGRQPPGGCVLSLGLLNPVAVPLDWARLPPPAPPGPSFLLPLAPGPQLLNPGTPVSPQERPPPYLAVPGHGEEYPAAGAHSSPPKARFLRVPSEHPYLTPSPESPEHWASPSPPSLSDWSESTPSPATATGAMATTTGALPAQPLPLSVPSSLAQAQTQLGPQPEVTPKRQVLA
Assay [10] in a line: small-molecule microarray binders of probe aEGFR, primary screen, biochemical, biotinylated probe, 635/667 nm fluorescence (AID 1097).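 Note: probe is a biotinylated anti-EGFR antibody binding compounds printed on slides; score combines fluorescence near 667 nm and signal to noise of each spot.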 As to conditions: higher = more signal.

Activity calls are given as the source filed them.

For `CC(C)C[C@H]1NC(=O)C([C@@H](C)OCc2ccccc2)NC(=O)[C@@]23C(=O)N[C@@H](Cc4ccccc4)C2[C@H](C)[C@@]2(C)O[C@H]2C3/C=C/C/C=C\CNC1=O` (stereo not given in full), the composite z-score came out at 1.55 in [1]; 2.01 in assay [5]; 0.039 in [7]; 0.697 in assay [8]; 1.1 in assay [9]; 0.138 in assay [10]. The z-score was -0.099 (inactive) in assay [2], -1.21 (inactive) in assay [3], 0.206 (inactive) in [4] and -0.281 (inactive) in assay [6].

Regarding `CCOC(=O)C[C@H]1[C@H](OC(=O)Cc2ccc3c(c2)OCO3)[C@@H](NC(=O)c2ccc3ccccc3n2)c2cc(OCCCO)ccc2N1C(=O)Cc1ccc(OC)cc1`, the composite z-score was 0.742 in [1]; 1.34 in assay [5]; 0.0071 in [7]; 1.25 in assay [8]; 0.55 in [9]; -0.103 in [10]. Further, the z-score was -2.25 (inactive) in assay [2], 0.154 (inactive) in assay [3], -0.107 (inactive) in assay [4] and 0.647 (inactive) in assay [6].

In the case of `COc1cc(OC)c(C(O)C2C=CC3C(=O)N(c4ccccc4)C(=O)C3N2Nc2ccc(C(C)C)cc2)cc1Br` (stereo not given), the composite z-score in assay [1] is 1.48; in assay [5], 3.55; in [7], 0.136; in assay [8], -0.276; in assay [9], 1.05; in assay [10], 0.582. For the same compound, the z-score in [2] was -0.0401 (inactive); in [3] it was 1.09 (inactive); in [4], -0.323 (inactive); in assay [6], 0.315 (inactive).

With `CC(C)NC(=O)[C@@]1(C)c2ccccc2C(=O)N(Cc2ccccc2)[C@H]1c1ccc(CO)cc1`, the composite z-score in [1] is 1.53; in assay [5], 3.22; in assay [7], -0.13; in assay [8] it was -0.644; in [9] it was -0.554; in assay [10], -0.0035. The z-score in [2] is -1.46 (inactive); in [3], 0.138 (inactive); in assay [4], -0.932 (inactive); in assay [6], 1.11 (inactive).

For the compound `CCCCN1CC=CC23O[C@@H]4/C=C\CCCOC(=O)C4[C@H]2C(=O)N(C(CO)C(C)C)[C@@H]3C1=O` (stereo not given in full), the composite z-score in [1] was -0.385; in assay [5], 0.601; in [7], -0.165; in assay [8], -0.21; in assay [9], -0.754; in assay [10] it was 0.371. The z-score in assay [2] was 0.383 (inactive); in assay [3], -0.74 (inactive); in assay [4], 0.0577 (inactive); in assay [6], -0.714 (inactive).

On to `C=CCC(OC(C)=O)[C@@H]1[C@@H](N(Cc2cc3ccccc3o2)C(=O)Cc2ccc(OC)cc2)c2cc(OCCCO)ccc2N1C(=O)c1ccc2ccccc2n1` (stereo not given in full), for which the composite z-score in assay [1] worked out at 0.404; in [5], 0.295; in [7], 0.0478; in [8], 0.356; in [9], 0.0707; in assay [10] it was 0.0453. For the same compound, the z-score in [2] is -0.256 (inactive); in assay [3], -0.844 (inactive); in [4] it was 0.292 (inactive); in assay [6] it was 1.03 (inactive).

`CCCCCC1=C2CNC(CC(C)C)(C(=O)OC)C=C2C(C)C1=O` (stereo not given): the composite z-score in [1] was 1.51; in [5], 2.87; in assay [7], 0.0887; in [8] it was -0.272; in assay [9], 0.225; in assay [10], -0.126. Also, the z-score in assay [2] is 0.298 (inactive); in assay [3], 0.421 (inactive); in [4], 0.22 (inactive); in [6], -0.415 (inactive).

Consider `CC(C)C(=C=CC[C@H](O)c1ccccc1OCCO)C[C@H](O)COCc1ccccc1`, for which the composite z-score in assay [1] is 0.251; in assay [5], 2.8; in assay [7] it was -0.187; in assay [8] it was -0.0604; in assay [9], -0.287; in [10], -0.13. Moreover, the z-score was -0.024 (inactive) in [2], -1.26 (inactive) in [3], -0.501 (inactive) in assay [4] and -0.0543 (inactive) in assay [6].

Consider `O=C1C[C@@](C(=O)NC2CC2)(c2ccc([N+](=O)[O-])cc2)[C@@H](c2ccc(CO)cc2)N1C1CCCCC1`, for which the composite z-score in assay [1] was 1.52; in assay [5] it was 3.12; in assay [7] it was -0.0139; in assay [8] it was 1.74; in [9] it was 1.07; in assay [10], -0.0828. The z-score in assay [2] was -1.19 (inactive); in [3], -2.19 (inactive); in assay [4] it was -2.54 (inactive); in [6], 0.778 (inactive).

On to `COc1ccc([Si](C)(C)[C@@H]2[C@@H](CC(=O)N3Cc4ccccc4C[C@H]3CO)O[C@]3(C(=O)N(Cc4cccc(N5CCOC5=O)c4)c4ccccc43)[C@H]2C)cc1`, for which the composite z-score in assay [1] is 1.56; in assay [5], 1.15; in assay [7] it was -0.121; in [8], 1.42; in [9], 1.12; in assay [10], -0.0972. Also, the z-score in assay [2] was -1.45 (inactive); in assay [3] it was 0.837 (inactive); in assay [4] it was 1.77 (inactive); in assay [6], 0.742 (inactive).

Regarding `CC[C@@H]1C=C(C(=O)O)[C@H](c2ccc(OC)cc2)N1S(=O)(=O)c1ccc(C)cc1`, the composite z-score in [1] was -0.222; in assay [5], 2.15; in assay [7] it was -0.0491; in [8], -0.199; in [9], 0.624; in [10] it was -0.0828. The z-score in assay [2] is -0.639 (inactive); in assay [3] it was 0.211 (inactive); in assay [4] it was -0.113 (inactive); in assay [6] it was -1.04 (inactive).

On to `C=CC[C@@]1(C(=O)N(C)C)N=C(c2ccc(OCCCO)cc2)O[C@@H]1c1ccccc1CN=[N+]=[N-]`, for which the composite z-score in [1] was found to be 1.55; in assay [5], 3.33; in assay [7], 0.264; in [8], 1.77; in [9] it was 1.07; in assay [10], 0.538. Besides, the z-score in [2] is -0.127 (inactive); in assay [3], -0.0815 (inactive); in assay [4], -0.64 (inactive); in assay [6] it was 1.42 (inactive).

For the compound `[N-]=[N+]=Nc1ccccc1C[C@@]1(C(=O)NCc2ccccc2)N=C(c2ccc(OCCCO)cc2)O[C@@H]1c1ccccc1N=[N+]=[N-]`, the composite z-score in [1] came to 1.58; in [5] it was 1.69; in [7], 0.469; in assay [8], 1.2; in [9], 0.762; in assay [10] it was 0.0883. Further, the z-score was -0.642 (inactive) in [2], -0.468 (inactive) in assay [3], 5.27 (inactive) in [4] and 0.0498 (inactive) in assay [6].

Take `NC(=O)N1C(=O)C2C(C1=O)C1C=C(CCCO)C2C(c2ccc(CN3CCCC3)cc2)N1Cc1cc2c(cc1Br)OCO2` (stereo not given): the composite z-score in assay [1] is 0.964; in assay [5], 0.835; in [7], -0.128; in [8] it was 0.208; in assay [9], -0.788; in assay [10], -0.211. Besides, the z-score in assay [2] is -2.23 (inactive); in assay [3], -0.251 (inactive); in assay [4], -0.665 (inactive); in [6], 0.181 (inactive).

The values above are taken from PubChem BioAssay.
